About 5,700 (7.6%) of roughly 75,000 compounds were called active. A call without a number means that no potency is given here. Another 7% or so got no clear call; they are omitted. Many of the other results were omitted from the sample, so actives are more common in it than they were. Values without a mark were called inactive. The call rests on the fitted dose curve; in most records, active means well fitted inhibition curve with a large enough effect; inconclusive means small, poorly fitted or top-dose-only effect; inactive means no such curve, though single readings can be large or run the other way.
molecular target: 3-hydroxyacyl-CoA dehydrogenase type-2 (Homo sapiens) (UniProt Q99714); test: qHTS Assay for Inhibitors of HSD17B4, hydroxysteroid (17-beta) dehydrogenase 4; conditions: recombinant HSD17B10, NADH fluorescence kinetic; series mostly up to 57.1 µM;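 further: the protocol describes HADH2 (HSD17B10) and not the HSD17B4 of the title; nearly all actives have a fitted effect of over 70% in size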
Method in brief: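 20 nM HADH2, pH 9.0 Tris/Tween; cpd preinc 15 min RT; start w/ 1 mM NAD+ + 90 uM b-hydroxybutyryl-CoA; kinetic fluor ex360/em450 q30s x 4 min; delta last-first.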
Potency means the concentration at half of the fitted maximal effect.

Row | Compound | Potency | activity change, negative = inhibition
1 | C=CCn1c(COc2ccccc2)nnc1SCC(=O)NCC(=O)OCC | inactive | –
2 | CN1CCc2[nH]nc(-c3n[nH]c4c3CN(C)CC4)c2C1 | – | 4.35% [at 11.4 µM]
3 | CCOc1cccc(=O)c2c(C)n(CC3CCCO3)c(C)c12 (configuration not stated) | inactive | –
4 | Cc1cccc(N2CCN(S(=O)(=O)c3ccc4c(c3)c(=O)n(C)c(=O)n4C)CC2C)c1 (configuration not stated) | inactive | –
5 | CSc1ccc(-c2c(C#N)c(N)nc3c2c(C)nn3-c2ccccc2)cc1 | 31.6 µM (active) | –
6 | c1ccc(-c2oc3ncnc(N4CCOCC4)c3c2-c2ccccc2)cc1 | 10 µM (active) | –
7 | O=C(O)c1ccc(Cl)c(S(=O)(=O)Nc2ccccc2Cl)c1 | inactive | –
8 | O=C(CNS(=O)(=O)c1ccc(Br)s1)NCc1ccc2c(c1)OCO2 | inactive | –
9 | C=C(C)C1CC=C(CO)CC1 (configuration not stated) | inactive | –
10 | COc1ccc(COC(=O)N/N=C2/C[C@@H](O)[C@@H](O)[C@@H]3[C@@H]4C(=O)N([C@@H](C)c5ccccc5)C(=O)[C@H]4CC[C@@H]23)cc1 | – | -1.08% [at 11.4 µM]
11 | OCCCNCc1ccccn1 | – | -1.43% [at 11.4 µM]
12 | CCC(=NC1CC(C)(C)NC(C)(C)C1)C1=C(O)CC(C)(C)CC1=O | inactive | –
13 | Cn1c(-c2ccco2)nc2cc3ccccc3cc21 | 25.1 µM (active) | –
14 | O=C(C1CCN(S(=O)(=O)Cc2ccccc2)CC1)N1CCCc2ccccc21 | inactive | –
15 | COc1ccc(N2CCN(C(=O)CSc3nnc4ncccn34)CC2)cc1 | inactive | –
16 | Cc1nc2ccccc2c2oc(C(=O)NCC3CCCO3)cc12 (configuration not stated) | 31.6 µM (active) | –
17 | CN(C)/C=C1/Nc2ccccc2C1=O | inactive | –
18 | Cc1ccnc(SCCn2c(N(C)Cc3ccccc3)nc3c2c(=O)n(C)c(=O)n3C)n1 | 31.6 µM (active) | –
19 | CCNCCCNCCCNCCCNCC | inactive | –

Row | Compound | Potency | activity change, negative = inhibition
20 | CC1(C)OC(C(O)(c2ccccc2)c2ccccc2)C(C(O)(c2ccccc2)c2ccccc2)O1 (configuration not stated) | – | 1.95% [at 11.4 µM]
21 | CCn1nnc(NC(=O)c2cc(Cl)c(OC)c(Cl)c2)n1 | inactive | –
22 | Cc1nnc(SCC(=O)NCc2ccccc2)s1 | inactive | –
23 | COC(C)(C)[C@]12CC(O)(C(C)C)ON1[C@H]1CCCCC1N2O (some centres not stated) | inactive | –
24 | Cn1c(=O)c(-c2ccccc2)nc2cnc(N3CCNCC3)nc21 | 25.1 µM (active) | –
25 | CCOC(=O)n1c(SCC(=O)N(CC)CC)nc2ccccc21 | inactive | –
26 | CCCCC(=O)Nc1ccc2c(c1)OCCO2 | inactive | –
27 | Cc1c(C(=O)Nc2ccccc2Cl)oc2ccc(S(=O)(=O)N3CCC4(CC3)OCCO4)cc12 | 25.1 µM (active) | –
28 | Cc1noc(C)c1S(=O)(=O)N(CC(=O)NCc1ccc(Cl)cc1)c1ccc2c(c1)OCO2 | inactive | –
29 | CCOc1ccc2cc(C#N)c(SCC(=O)OC)nc2c1 | inactive | –
30 | CCOC(=O)C1CCCN(C(=O)CN(c2ccc(OC)cc2)S(=O)(=O)c2c(C)noc2C)C1 (configuration not stated) | inactive | –
31 | CC(C)N(CCNC(=O)c1ccc(-n2c(=O)c(=O)[nH]c3ccccc32)cc1)C(C)C | inactive | –
32 | Cc1cc(N(C)C)cc(C)[n+]1[O-] | inactive | –
33 | CCC[C@@H]1C[C@@]1(CCC)C(NS(=O)(=O)c1cccc2cccnc12)c1ccc(Cl)cc1 (some centres not stated) | inactive | –
34 | O=C(CSc1nnc(-c2cccs2)n1-c1ccccc1)NCc1ccco1 | inactive | –
35 | CCOC(=O)CSc1nnc(CNc2nc(-c3ccccc3)cs2)n1C | inactive | –
36 | C=CCOC(=O)COCCC(C)C | inactive | –
37 | C=CCOC(=O)c1ccccc1C(=O)OCC=C | inactive | –
38 | Cc1cccc2cc(CN(Cc3nnnn3Cc3ccccc3)C3CCCC3)c(=O)[nH]c12 | 31.6 µM (active) | –

Row | Compound | Potency | activity change, negative = inhibition
39 | COC(=O)c1ccccc1NC(=O)Cn1nc(C(F)(F)F)c2c1CCC2 | inactive | –
40 | O=C(CSc1nnc(-c2ccc(NS(=O)(=O)c3ccccc3)cc2)o1)NCC1CCCO1 (configuration not stated) | inactive | –
41 | CN(CCCNC(=O)CN1C(=O)CC(C)(C)S(=O)(=O)c2ccccc21)C1CCCCC1 | inactive | –
42 | COc1ccc(N(CC(=O)NC(C)(C)C)C(=O)c2ccco2)cc1 | inactive | –
43 | Cc1ccc(-c2nc(CS(=O)CC(=O)NC3CCCC3)c(C)o2)cc1 (configuration not stated) | inactive | –
44 | CC(C)c1nc2oc3c(N4CCN(C)CC4)ncnc3c2c2c1CCC2 | inactive | –
45 | c1ccc2c(Nc3ccncc3)nc(-c3ccc4c(c3)OCO4)nc2c1 | 25.1 µM (active) | –
46 | O=C(CSc1nnc(-c2ccccn2)n1-c1ccccc1)Nc1ccc2c(c1)OCO2 | inactive | –
47 | COc1ccc2oc(=O)c(C(=O)N3CCCc4ccccc43)cc2c1 | inactive | –
48 | COc1cccc(N(C(=O)c2ccn[nH]2)C2(C(=O)Nc3c(C)cccc3C)CCCCC2)c1 | inactive | –
49 | CC(C)OCCCNc1ncnc2c1[nH]c1ccc(F)cc12 | 25.1 µM (active) | –
50 | Cc1cc(C)cc(N(C(C)C(=O)Nc2c(C)n(C)n(-c3ccccc3)c2=O)S(C)(=O)=O)c1 (configuration not stated) | inactive | –
51 | CCCC[C@@H]1C[C@H]1C(NC(=O)c1ccc(-c2ccccc2)cc1)c1ccc(-c2ccccc2)cc1 (some centres not stated) | inactive | –
52 | Cc1ccc2nc(NC3=NCN(CCc4ccccc4)CN3)nc(C)c2c1 | inactive | –
53 | COc1ccc(NC(=O)c2cccc(NC(=O)c3ccco3)c2)c(OC)c1 | inactive | –
54 | CSC1=NCCN1C(=O)c1ccc(S(=O)(=O)N2CCOCC2)cc1 | inactive | –
55 | Cc1nc(NC(=O)C23CCC(C)(C(=O)O2)C3(C)C)sc1C (configuration not stated) | inactive | –
56 | c1ccc(CCc2nc(-c3ccncc3)no2)cc1 | inactive | –
57 | COCCn1c(CN2CCC(Cc3ccccc3)CC2)nc2c1c(=O)n(C)c(=O)n2C | inactive | –

— PubChem BioAssay AID893 (National Center for Advancing Translational Sciences (NCATS), 2007)
